WRN helicase inh = WRN helicase (human) inhibition. Potency, µM (series often up to 114 µM), most hits filed as inhibitors. WRN helicase unwinding, fluorescent forked duplex, kinetic. 360,000 compounds, 0.46% hits; further: nearly all actives have a fitted effect of over 55% in size
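WRN at 20 nM final was preincubated with compound for 15 min at room temperature; reaction started with 100 nM forked duplex oligonucleotide carrying fluorophore and quencher plus 2 mM ATP (final). Unwinding followed kinetically by red fluorescence (ex 525/em 598 nm).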
RECQ1 helicase = blocks DNA unwinding by human RECQ1 | P46063 | RECQ1 DNA unwinding, red fluorescence kinetic read | Potency, µM (series often up to 57.3 µM), actives largely listed as inhibitors | 240,000 compounds, 0.54% hits | AID 2549; further: nearly all actives have a fitted effect of over 30% in size
Target sequence (P46063 whole entry, looked up): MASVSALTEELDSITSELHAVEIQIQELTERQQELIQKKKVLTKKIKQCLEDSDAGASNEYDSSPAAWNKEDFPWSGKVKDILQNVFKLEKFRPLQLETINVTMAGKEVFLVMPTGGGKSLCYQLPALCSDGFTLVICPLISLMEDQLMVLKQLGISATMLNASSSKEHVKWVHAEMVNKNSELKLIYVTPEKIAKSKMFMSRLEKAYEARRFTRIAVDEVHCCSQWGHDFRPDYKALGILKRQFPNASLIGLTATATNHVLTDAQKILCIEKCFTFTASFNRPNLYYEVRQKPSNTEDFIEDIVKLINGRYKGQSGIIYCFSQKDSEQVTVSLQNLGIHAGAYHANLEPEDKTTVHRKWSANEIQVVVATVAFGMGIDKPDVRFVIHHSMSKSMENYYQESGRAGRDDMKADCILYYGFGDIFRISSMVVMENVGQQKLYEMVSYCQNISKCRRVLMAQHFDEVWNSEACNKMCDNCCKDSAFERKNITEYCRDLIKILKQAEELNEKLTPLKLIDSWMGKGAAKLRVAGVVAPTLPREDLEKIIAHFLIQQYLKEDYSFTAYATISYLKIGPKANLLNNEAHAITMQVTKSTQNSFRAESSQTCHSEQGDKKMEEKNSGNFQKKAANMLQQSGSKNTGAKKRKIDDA
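RECQ1T1 50 nM; forked duplex (20 bp + 30-nt ss tails) 200 nM, ATP 2 mM final; pH 8.0, 2 mM MgCl2, 2.5 ug/ml poly(dI-dC); 15 min compound preincubation; discontinuous kinetic read over 2 h at RT.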
L3MBTL1 inh-1 = blocks human L3MBTL1. 230,000 compounds, 0.66% hits. Potency, µM (series often up to 57.1 µM), usual class: inhibitors. AID 485360. Q9Y468. AlphaScreen L3MBTL1–H3K9me1 peptide binding; further: nearly all actives have a fitted effect of over 60% in size
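AlphaScreen assay: L3MBTL1 (50 nM final) was preincubated 30 min at room temperature with biotinylated H3(1-15)K9me1 peptide (75 nM final), then 30 min with library compounds; streptavidin donor and nickel chelate acceptor beads (10 ug/mL final) added, 30 min dark.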
APE1 inh = APE1 (human) endonuclease inhibition. recombinant APE1, TAMRA/BHQ-2 abasic DNA cleavage fluorescence. Potency, µM (series often up to 65.8 µM), actives largely listed as inhibitors. 350,000 compounds, 0.35% hits. AID 2517; further: nearly all actives have a fitted effect of over 55% in size
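Quantitative HTS: incision of a TAMRA/BHQ-2 double-stranded substrate bearing a tetrahydrofuran abasic site by 0.75 nM APE1 raises fluorescence. Substrate 50 nM final, added after 15 min compound preincubation at room temperature; progress as third-minus-first kinetic read difference.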
BLM helicase inh = Bloom syndrome helicase (human) inhibition | P54132 | recombinant BLM DNA unwinding, fluorescence dequenching | Potency, µM (highest dose often 56.1 µM), hits mostly inhibitors | 350,000 compounds, 0.2% hits; further: nearly all actives have a fitted effect of over 35% in size
L3MBTL1 inh-2 = blocks human L3MBTL1 methyl-lysine binding. AID 540279. Potency, µM, usual class: inhibitors. shares compounds with L3MBTL1 inh-1. L3MBTL1 methyl-lysine binding inhibition, biochemical qHTS. 500 compounds, 91% hits; further: nearly all actives have a fitted effect of over 70% in size
L3MBTL1 ctr = AlphaScreen signal inhibition, L3MBTL1 hit counter-screen; 500 tested, under 10 active; shares compounds with L3MBTL1 inh-1; Potency, µM (top dose mostly 57.1 µM), usual class: inhibitors; AlphaScreen counterscreen, signal inhibition
Numbers stand for hits; – = inactive; ? = inconclusive; · = no result shown; [ ] = another dose, or the depositor's remark. Hits are enriched below; roughly 0.92% of the tested compounds scored in any of these assays. The call rests on the fitted dose curve; in most records, active means well fitted curve in the direction sought with a large enough effect; inconclusive means small, poorly fitted or top-dose-only effect, or another doubt; inactive means no such curve, though single readings can be large; an effect the other way counts as inactive or inconclusive.

SMILES | WRN helicase inh | RECQ1 helicase | L3MBTL1 inh-1 | APE1 inh | BLM helicase inh | L3MBTL1 inh-2 | L3MBTL1 ctr
COCCCN(C(=O)c1cc(-c2ccco2)nc2ccccc12)c1c(N)n(Cc2ccccc2)c(=O)[nH]c1=O | – | · | 31.6µM | – | · | 18.9 | –
CC(C)(C)n1ncc2c(=O)n(Cc3cccc(OC(F)(F)F)c3)cnc21 | · | · | · | – | · | · | ·
O=C(Nc1nc(-c2ccco2)c(-c2ccco2)s1)c1cnccn1 | –[11.6 µM] | · | 3.5µM | – | · | 2.7 | –
CCc1ccccc1N1C(=O)N(Cc2cccc(Cl)c2)c2ccccc2S1(=O)=O | · | · | · | · | – | · | ·
O=C(Nc1nc(-c2ccco2)c(-c2ccco2)s1)c1ccc(F)cc1F | ? | · | 8.9µM | – | · | 5.3 | –
CC(=O)c1ccccc1NS(=O)(=O)c1cccc2nsnc12 | –[11.6 µM] | · | 31.6µM | 5.32µM | – | 26.7 | –
Cc1cc(Br)ccc1NC(=O)CCSc1ccccc1 | – | – | – | – | – | · | ·
CCOC(=O)c1ccccc1Nc1cc(C)nc2nc(-c3ccco3)nn12 | · | · | · | · | – | · | ·
O=C1CC(c2ccco2)CC(O)=C1C=Nc1ccccc1-c1ccccc1 (stereo unspecified) | – | – | · | – | – | · | ·
O=C(O)c1ccc(S(=O)(=O)Nc2ccc(O)c(Sc3nc4ccccc4s3)c2)cc1 | ? | – | 22.4µM | – | – | 7.52 | –
Cc1ccccc1C(=O)Nc1ccc2oc(-c3ccc(Cl)c(Cl)c3)nc2c1 | · | · | · | · | – | · | ·
Cc1ccccc1OCc1nnc(SCC(=O)NCc2ccco2)n1C | – | – | – | – | – | · | ·
Cc1ccc(/C=C/C(=O)N2CCc3ccccc32)o1 | ? | ? | 31.6µM | ? | ? | 5.97 | –
COc1cnc(-c2ccccn2)[nH]c1=O | – | – | 10µM | – | – | 21 | –
O=C(NCc1ccco1)c1cc2ccc(O)cc2oc1=O | ? | ? | 20µM | ? | – | 9.5 | –
O=c1cc(OCc2ccccc2)cc[nH]1 | – | · | 28.2µM | – | · | 5.97 | –
Cc1ccc(C(C)C)cc1OCCCCN1CCCC1 | – | – | 28µM | ? | – | 19 | –
CCCC1Nc2ccc(C(=O)O)cc2C2C=CCC12 (stereo unspecified) | ? | – | 10µM | – | – | 3.8 | –
CC(CNc1ccccc1O)C(=O)O (stereo unspecified) | – | – | 28µM | ? | – | 11 | –
CC(C)(C)NC[C@H](O)COc1ccccc1C1CCCC1 | · | · | · | – | · | · | ·
O=C(NCc1ccccn1)c1ccc(=O)oc1 | – | – | 16µM | – | – | 21 | –
CCOC(=O)c1c(-c2ccco2)csc1NC(=O)COC(=O)c1cnc(C)cn1 | – | · | 31.6µM | – | · | 23.8 | –
Cc1cc(/C=C(/C#N)c2nc3ccccc3[nH]2)c(C)n1-c1ccccc1C(=O)O | ? | – | · | ? | – | · | ·
CC(C)(C)OC(=O)N1CCC(c2c(C(=O)NCc3cccs3)cnn2-c2ccc(F)cc2F)CC1 | · | · | · | · | – | · | ·
COC1CC2CCC(C)[C@](O)(O2)C(=O)C(=O)N2CCCCC2C(=O)OC(C(C)CC2CCC(O)C(OC)C2)CC(=O)C(C)/C=C(/C)C(O)C(OC)C(=O)C(C)CC(C)C=CC=C/C=C\1C (stereo partly specified) | · | · | · | · | – | · | ·
SMILES | WRN helicase inh | RECQ1 helicase | L3MBTL1 inh-1 | APE1 inh | BLM helicase inh | L3MBTL1 inh-2 | L3MBTL1 ctr
O=C(Nn1cc(C(=O)Nc2ccccc2F)c2ccccc2c1=O)c1cnccn1 | – | – | 40µM | – | – | ? | –
O=C(Nc1ccc2nc(SCC(=O)N3CCc4ccccc43)sc2c1)c1ccc(F)cc1 | · | · | · | · | – | · | ·
Cn1c(N)c(C(=O)COC(=O)c2cc(-c3ccco3)nc3ccccc23)c(=O)n(Cc2ccccc2)c1=O | · | ? | 31.6µM | ? | – | 3.77 | –
CC[C@H]1OC(=O)[C@H](C)C(=O)[C@H](C)[C@@H](O[C@@H]2O[C@H](C)C[C@H](N(C)C)[C@H]2O)[C@](C)(OC)C[C@@H](C)C(=O)[C@H](C)[C@H]2N(CCCCn3cnc(-c4cccnc4)c3)C(=O)O[C@]12C | · | · | · | – | · | · | ·
Cc1ccc(NC(=O)CN2C(=O)N/C(=C/c3ccc(N4CCOCC4)cc3)C2=O)cc1 | – | – | ? | – | – | · | ·
CCCNC(=O)c1cnc2c(-c3ccc(OCC)c(OCC)c3)c(C)nn2c1-c1ccccc1 | · | · | · | · | – | · | ·
CC1=NOC(=O)/C1=C\c1ccc(-c2ccc(Br)cc2C(=O)O)o1 | 50µM | – | 22µM | – | – | 27 | –

High-throughput results from PubChem BioAssay.
